Measurements taken from PubChem BioAssay (NCATS).
Several values for one entry are separate records, joined by “and”; a condition that tells them apart may be missing. Equal entries are not always repeated. Results filed as inconclusive are left out. Activity calls are given as the source filed them. Unless noted, the call rests on the fitted dose curve; in most records, active means well fitted curve in the direction sought with a large enough effect; inconclusive means small, poorly fitted or top-dose-only effect, or another doubt; inactive means no such curve, though single readings can be large; an effect the other way counts as inactive or inconclusive.

Assay: qHTS Assay for Identifying Gametocytocidal Compounds (AID 743244);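 further: on the % scale 0 is the no-effect control and ±100 the full control effect; actives lower the fluorescent signal which means gametocytes are killed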
Conditions: P. falciparum 3D7 stage III-V gametocytes, alamarBlue, 72 h; max response: stronger effect = lower value
Outline: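 Fluorescence at Ex 525/Em 598 nm, recorded 24 h after alamarBlue addition, reports residual metabolic activity of 3D7 gametocytes (stages III–V) following 72 h compound exposure at 37 °C, 5% CO2.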

Compound | max response
CC/C=C(\C(=O)N[C@@H]1C(=O)N2C(C(=O)OCOC(=O)C(C)(C)C)=C(COC(N)=O)CS[C@H]12)c1csc(N)n1 | 11.6% (inactive) and -14.5% (inactive)
O=C(O)COc1nn(Cc2ccccc2)c2ccccc12 | 49.6% (inactive)
CC1(C)S[C@@H]2[C@H](NC(=O)Cc3ccccc3)C(=O)N2[C@H]1C(=O)O (tested in a mixture with another compound) | -2.5% (inactive)
NS(=O)(=O)c1cc2c(cc1Cl)NC(CSCc1ccccc1)=NS2(=O)=O | -8.8% (inactive)
CC[C@@]1(c2ccccc2)NC(=O)N(C)C1=O | 7.9% (inactive)
CCOc1nc2cccc(C(=O)O)c2n1Cc1ccc(-c2ccccc2-c2nn[nH]n2)cc1 | 5.7% (inactive)
CC(COc1ccccc1)NC(C)C(O)c1ccc(O)cc1 (centres undefined) | 25.2% (inactive)
Nc1ccc(S(=O)(=O)Nc2ccccc2)cc1 | -2.25% (inactive)
COc1cc2[nH]c(=O)[nH]c(=O)c2cc1OC | 5.15% (inactive)
c1ccc2c(CC3=NCCN3)cccc2c1 | 1.75% (inactive) and 3.04% (inactive) and -11% (inactive)
O=c1cc[nH]c(=O)[nH]1 | 17% (inactive)
Oc1cn2c(n1)Nc1ccc(Cl)c(Cl)c1C2 | 2.25% (inactive) and 14.5% (inactive)
COc1ccc(S(=O)(=O)Nc2nnc(CC(C)C)s2)cc1 | 7.52% (inactive) and 10.3% (inactive)
CC(C)(C)NCC(O)COc1ccc(NC(=O)NC2CCCCC2)cc1 (centres undefined) | 11.9% (inactive)
N[C@H]1C(O)O[C@H](CO)[C@@H](O)[C@@H]1O (some centres undefined) | -9.09% (inactive)
COc1cc(C)c(Cc2cnc(N)nc2N)cc1OC | -2.96% (inactive)
CC(C)(O)c1ccccc1CC[C@@H](SCC1(CC(=O)O)CC1)c1cccc(/C=C/c2ccc3ccc(Cl)cc3n2)c1 | -7.08% (inactive)

Compound | max response
CO/N=C(\C(=O)N[C@@H]1C(=O)N2C(C(=O)O)=C(CSc3nc(=O)c(O)nn3C)CS[C@H]12)c1csc(N)n1 | -6.47% (inactive)
CCCCC/C(C=O)=C\c1ccccc1 | 8.31% (inactive)
CCCCc1ncc(/C=C(\Cc2cccs2)C(=O)O)n1Cc1ccc(C(=O)O)cc1 | -3.3% (inactive)
CCCCOc1cc(C(=O)OCCN(CC)CC)ccc1N | 9.75% (inactive)
CCCCN1CCCC[C@H]1C(=O)Nc1c(C)cccc1C | 12.1% (inactive)
[O-][n+]1cccc(CO)c1 | -4.23% (inactive)
O=C(O)CN1C(=O)c2cccc3cccc(c23)C1=O | 0.25% (inactive)
COc1ccc2[nH]c(S(=O)Cc3ncc(C)c(OC)c3C)nc2n1 (centres undefined) | -2.18% (inactive)
CCN(CC)CCSC(=O)C(c1ccccc1)c1ccccc1 | -11.9% (inactive)
Cc1cccc(C)c1NC(=O)CN(CC(=O)O)CC(=O)O | -6.34% (inactive)
O=c1[nH]c(=O)c2[nH]c(=O)[nH]c2[nH]1 | 19.7% (inactive) and 9.73% (inactive)
O=C(CCCN1CCN(c2ccccn2)CC1)c1ccc(F)cc1 | 11.2% (inactive)
O=C1Nc2ccc(Cl)cc2[C@@](C#CC2CC2)(C(F)(F)F)O1 | -21.2% (inactive)
NC(=O)c1ncn([C@@H]2O[C@H](CO)[C@@H](O)[C@H]2O)c1N | -0.312% (inactive) and 4.68% (inactive)
NC(CSCC(=O)O)C(=O)O (centres undefined) | -8.42% (inactive)
CC(=O)CCC(=O)O | 13.5% (inactive)

Assay: qHTS profiling for inhibitors of Plasmodium falciparum (3D7) proliferation (AID 743322; call rule not given here;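 further: infected erythrocytes exposed to compound for 72 h before lysis; 100% = DMSO vehicle wells and 0% = 0.29 µM artemisinin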)
Conditions: P. falciparum 3D7 proliferation; at 28.7 µM (top of the series) unless noted
Outline: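 Erythrocytes infected with P. falciparum (0.3% parasitemia, 2.5% hematocrit) incubated with compounds 72 h at 37 C, 5% CO2. Lysis with saponin/Triton buffer containing SYBR Green I, overnight at room temperature in the dark; DNA fluorescence (485/535 nm) normalised to 0.29 uM artemisinin and DMSO.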

Compound | remaining parasite growth % (stronger effect = lower value)
CC(=O)O[C@@]12CO[C@@H]1C[C@H](O)[C@@]1(C)C(=O)[C@H](O)C3=C(C)[C@@H](OC(=O)[C@H](O)[C@@H](NC(=O)OC(C)(C)C)c4ccccc4)C[C@@](O)([C@@H](OC(=O)c4ccccc4)[C@H]21)C3(C)C | 7.64% and -0.123%
CCCCN(CCCC)CC(O)c1cc(Cl)cc2c1-c1ccc(Cl)cc1/C2=C/c1ccc(Cl)cc1 (centres undefined) | 0.77%
O=C1Nc2ccc(Cl)cc2[C@@](C#CC2CC2)(C(F)(F)F)O1 | 6.68% [at 57.5 µM]
NC(=O)c1ncn([C@@H]2O[C@H](CO)[C@@H](O)[C@H]2O)c1N | 104%

Assay: qHTS profiling for inhibitors of Plasmodium falciparum (DD2) proliferation (AID 743323; call rule not given here)
Conditions: lower = more inhibition; at 28.7 µM (top of the series) unless noted
Outline: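 P. falciparum Dd2-infected erythrocytes (0.3% parasitemia, 2.5% hematocrit) exposed 72 h at 37 C, 5% CO2. Lysis with SYBR Green, overnight at room temperature, fluorescence 485/535 nm; normalized to 0.29 uM artemisinin and DMSO.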

Compound | activity, percent of control
CC(=O)O[C@@]12CO[C@@H]1C[C@H](O)[C@@]1(C)C(=O)[C@H](O)C3=C(C)[C@@H](OC(=O)[C@H](O)[C@@H](NC(=O)OC(C)(C)C)c4ccccc4)C[C@@](O)([C@@H](OC(=O)c4ccccc4)[C@H]21)C3(C)C | 14.2% and 11.9%
CCCCN(CCCC)CC(O)c1cc(Cl)cc2c1-c1ccc(Cl)cc1/C2=C/c1ccc(Cl)cc1 (centres undefined) | 1.35%
O=C1Nc2ccc(Cl)cc2[C@@](C#CC2CC2)(C(F)(F)F)O1 | 22.7% [at 57.5 µM]
NC(=O)c1ncn([C@@H]2O[C@H](CO)[C@@H](O)[C@H]2O)c1N | 121%

Assay: qHTS profiling for inhibitors of Plasmodium falciparum (HB3) proliferation (AID 743324);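 further: 100% = DMSO vehicle wells and 0% = artemisinin-treated control wells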
Conditions: Plasmodium falciparum HB3 blood-stage proliferation; at 28.7 µM (top of the series) unless noted
Outline: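 P. falciparum HB3 grown in erythrocytes (0.3% parasitemia, 2.5% hematocrit final) with compound for 72 h at 37 C, 5% CO2. Parasite DNA detected by SYBR Green after saponin/triton lysis overnight; normalized to 0.29 uM artemisinin and DMSO.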

Compound | remaining proliferation (% of control), lower = more inhibition
CC(=O)O[C@@]12CO[C@@H]1C[C@H](O)[C@@]1(C)C(=O)[C@H](O)C3=C(C)[C@@H](OC(=O)[C@H](O)[C@@H](NC(=O)OC(C)(C)C)c4ccccc4)C[C@@](O)([C@@H](OC(=O)c4ccccc4)[C@H]21)C3(C)C | 0.549% and 1.1%
CCCCN(CCCC)CC(O)c1cc(Cl)cc2c1-c1ccc(Cl)cc1/C2=C/c1ccc(Cl)cc1 (centres undefined) | 1.36%
O=C1Nc2ccc(Cl)cc2[C@@](C#CC2CC2)(C(F)(F)F)O1 | 11.8% [at 57.5 µM]
